VDR inh – vitamin D3 receptor (human) inhibition. AID 504847. Potency, µM, inactives show max response, negative = inhibition, hits mostly inhibitors. P11473. VDR-SRC2-3 peptide fluorescence polarization, 2 h. 400,000 compounds, 0.93% hits; note: % is set by controls: 0 for no effect and ±100 for the full control effect
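Compounds are added to VDR with labelled SRC2-3 coactivator peptide and held 2 h at room temperature. Inhibition of the VDR–peptide interaction is then read as a change in fluorescence polarization.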
G9a block – blocks human histone lysine methyltransferase G9a. Q96KQ7. G9a H3K9 monomethylation, AlphaScreen, 2 h. Potency, µM (top dose mostly 102 µM), without a hit: at the top dose activity, negative = inhibition, hits mostly inhibitors. 350,000 compounds, 8.8% hits. AID 504332; note: % is set by controls: 0 for no effect and ±100 for the full control effect; nearly all actives have a fitted effect of over 75% in size
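Step 1: enzyme (final 20 nM) with compound, 15 min RT. Step 2: substrate peptide 500 nM and SAM 20 uM, 2 h RT. Step 3: anti-H3K9me1 antibody and AlphaScreen beads, 10 min, then plate read.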
PLK1 PBD block – blocks phosphopeptide binding to human PLK1 polo-box domain; P53350; Plk1 PBD binding of FITC phosphopeptide, fluorescence polarization; Potency, µM, without a hit: max response, negative = inhibition, most hits filed as inhibitors; 360,000 compounds, 2.8% hits; AID 720504; note: series mostly up to about 57 µM; % is set by controls: 0 for no effect and ±100 for the full control effect; nearly all actives have a fitted effect of over 65% in size
Target sequence (P53350 whole entry, looked up, the tested form may be a part): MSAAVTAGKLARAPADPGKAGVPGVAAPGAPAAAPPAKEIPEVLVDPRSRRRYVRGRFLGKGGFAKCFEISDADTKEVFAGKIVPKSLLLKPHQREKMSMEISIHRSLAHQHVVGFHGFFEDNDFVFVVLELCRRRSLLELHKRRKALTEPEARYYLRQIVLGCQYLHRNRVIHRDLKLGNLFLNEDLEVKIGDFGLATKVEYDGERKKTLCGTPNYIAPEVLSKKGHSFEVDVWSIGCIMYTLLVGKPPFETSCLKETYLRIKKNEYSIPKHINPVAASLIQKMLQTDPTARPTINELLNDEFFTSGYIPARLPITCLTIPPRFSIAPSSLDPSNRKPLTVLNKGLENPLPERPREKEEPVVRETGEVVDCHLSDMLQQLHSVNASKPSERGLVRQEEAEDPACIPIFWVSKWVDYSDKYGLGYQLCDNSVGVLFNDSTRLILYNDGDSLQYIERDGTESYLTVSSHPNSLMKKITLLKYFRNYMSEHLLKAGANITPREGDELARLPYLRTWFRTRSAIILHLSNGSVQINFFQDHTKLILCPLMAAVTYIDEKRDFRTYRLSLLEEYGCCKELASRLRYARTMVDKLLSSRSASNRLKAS
BAZ2B inh – inhibitors of human BAZ2B bromodomain | Q9UIF8 | AlphaScreen BAZ2B-H3K14Ac peptide displacement | Potency, µM (highest dose often 114 µM), inactives show at the top dose activity change, negative = inhibition, usual class: inhibitors | 360,000 compounds, 4.4% hits; note: % is set by controls: 0 for no effect and ±100 for the full control effect; nearly all actives have a fitted effect of over 60% in size
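Inhibition is scored as reduced AlphaScreen emission. The BAZ2B/b-H3(5-23)K14Ac complex (50 nM each) in PBS pH 7.4, 0.01% Tween-20 meets compound (up to 110 uM) for 30 min at RT before bead addition.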
JMJD2A Tudor inh – JMJD2A Tudor domain (human) inhibition. O75164. AlphaScreen JMJD2A-Tudor / H3K4me3 peptide binding. Potency, µM (top dose mostly 114 µM), for the others: at the highest dose activity change, negative = inhibition, most hits filed as inhibitors. 390,000 compounds, 4.4% hits. AID 504339; note: % is set by controls: 0 for no effect and ±100 for the full control effect; nearly all actives have a fitted effect of over 50% in size
HP1b chromo inh – blocks HP1-beta chromodomain binding to methylated histone tails; AlphaScreen HP1-beta / biotin-H3K9me3 peptide binding; Potency, µM (highest dose often 114 µM), without a hit: at the top dose activity change, negative = inhibition, actives largely listed as inhibitors; AID 540317; 390,000 compounds, 0.56% hits; P83916; note: nearly all actives have a fitted effect of over 70% in size
Target sequence (P83916 whole entry, looked up): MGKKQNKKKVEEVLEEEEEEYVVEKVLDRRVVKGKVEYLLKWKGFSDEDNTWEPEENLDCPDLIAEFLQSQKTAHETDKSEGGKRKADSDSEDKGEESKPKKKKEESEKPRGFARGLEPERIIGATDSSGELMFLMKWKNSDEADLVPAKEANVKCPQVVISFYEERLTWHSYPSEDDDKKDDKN
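HP1-beta protein (50 nM final) preincubated 30 min at room temperature with biotinylated H3(1-18)K9me3 peptide (50 nM) in PBS pH 7.4, 0.01% Tween-20, then compound added for 30 min. AlphaScreen streptavidin donor/nickel chelate acceptor beads (10 ug/mL final), 30 min dark, luminescence read.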
Active calls of the source: *; ? = inconclusive; nt = no result shown; [ ] = remark or other dose. Only some compounds are listed: those with a hit (about 11% of all), similar ones and a draw of the others. Calls come from the whole dose curve; as a rule, active = well fitted curve in the direction sought with a large enough effect; inconclusive = small, poorly fitted or top-dose-only effect, or another doubt; inactive = no such curve, though single readings can be large; an effect the other way counts as inactive or inconclusive. Potency is the fitted concentration of half-maximal effect.

SMILES	VDR inh	G9a block	PLK1 PBD block	BAZ2B inh	JMJD2A Tudor inh	HP1b chromo inh
CCCCn1c(N)c(N(CCOC)C(=O)c2cc(-c3ccccc3)nc3ccccc23)c(=O)[nH]c1=O	-7.5%	-8.7%[59 µM]	-10.8%	-5.0%	-10.3%	25.0%
N/C(Cn1cncn1)=N\NC(=O)C(=O)Nc1ccc(Cl)cc1Cl	-5.2%	-2.9%[12.7 µM]	-6.3%	9.5%	-23.7%	28.4%
O=C(c1ccco1)N1CCN(C(=O)c2cnn(-c3ccc(Cl)cc3)c2C2CCNCC2)CC1	-2.4%	70.8µM*	-11.9%	-5.1%	-10.3%	38.3%
N#Cc1c(-c2ccccc2)nc(SCc2nc(N)nc(N3CCCCC3)n2)[nH]c1=O	-18.1%	2.3%[12.7 µM]	2.99µM*	-5.9%	?	?
COc1ccc(Nc2nc(NCc3ccco3)nc(N/N=C/c3ccc(O)cc3)n2)cc1	-0.4%	?	-2.2%	22.4µM*	?	-15.2%
COc1ccc(C(=O)N2CCc3ccccc3C2)cc1S(=O)(=O)N1CCCC1	nt	nt	-6.0%	nt	nt	nt
CCOc1cc(S(=O)(=O)NCC2OCCc3ccccc32)c(OCC)cc1-n1cnnn1 (stereo not drawn)	-4.4%	?	-0.9%	-1.0%	-20.3%	23.5%
CCn1c(C(=O)N2CCC(C(=O)NCCCSC3CCCCC3)CC2)cc2sccc21	-3.1%	39.8µM*	-8.9%	?	?	3.0%
CCOC(=O)C1(c2ccccc2)SC(C(=O)OCC)(c2ccccc2)S1 (stereo not drawn)	nt	nt	21.2µM*	nt	nt	nt
CON(C)S(=O)(=O)c1cccc(C(=O)Nc2ccc(S(=O)(=O)NC3=NCCCCC3)cc2)c1	-9.5%	50.1µM*	-7.7%	7.8%	-4.1%	10.9%
O=C1NC(=O)c2c1c(-c1ccccc1)cc1[nH]c3ccc(O)cc3c21	-2.6%	nt	nt	nt	nt	nt
Cc1cccc(-n2c(=O)c3ccccc3n(Cc3ccccc3)c2=O)c1	-8.0%	-3.8%[59 µM]	nt	1.0%	-14.7%	20.3%
CCN(CC)c1ccc(C(=O)N2CCC(c3c[nH]c4ccccc34)(c3c[nH]c4ccccc34)CC2)cc1	4.1%	0.4%[59 µM]	nt	?	?	-12.1%
O=C(c1ccc(F)cc1F)N1CCN(S(=O)(=O)c2ccc3c(c2)OCCO3)CC1	-9.5%	-3.6%[12.7 µM]	-0.4%	8.8%	-6.0%	14.4%
O=C(CNC(=O)c1ccco1)Nc1ccc(Cl)cc1	-7.2%	6.8%[0.501 µM]	-9.1%	-4.6%	0.0%	9.4%
COc1ccc(-n2c(=O)c3c4c(sc3n3c(=S)[nH]nc23)COC(C(C)C)C4)cc1 (stereo not drawn)	5.6%	8.91µM*	-14.5%	-5.2%	?	6.0%
COc1ccc(N2CCN(C(=O)CSc3n[nH]c(-c4ccccc4)n3)CC2)cc1	6.3%	15.8µM*	nt	-26.1%	-33.8%	9.5%[57 µM]
CC1=C/C(=C\c2ccc(Br)o2)C(=O)O1	2.5%	?	18.9µM*	31.6µM*	39.8µM*	?
O=C1CC(c2ccco2)CC(O)=C1C=Nc1ccc(Br)cc1 (stereo not drawn)	10.5%	14.1µM*	4.0%	-37.5%	-14.0%	8.8%
Cc1nnc(N2C(=O)C(=O)/C(=C(/O)c3ccc4c(c3)OCCO4)C2c2ccc(F)cc2)s1 (stereo not drawn)	-8.4%	44.7µM*	-28.2%	-25.1%[57.1 µM]	-18.2%	80.4%
CC(=O)Nc1cccc(NC(=O)CSc2nc(C)c(C)c(C)c2C#N)c1	-19.7%	10µM*	?	15.2%	-6.7%	16.1%
CC(=O)Nc1ccc(NC(=O)c2ncoc2-c2ccco2)cc1	-2.9%	12.6%[59 µM]	nt	-23.1%	-12.9%	16.2%
Cc1nn(CCc2n[nH]c(=S)n2C2CCCCC2)c(C)c1Br	1.2%	2.51µM*	-5.1%	-6.7%[57.1 µM]	79.4µM*	34.7%
C#CCOCCOCCOCCNc1nc(N2CCOCC2)nc(N2CCN(C(=O)[C@H](CC(N)=O)n3cc(C(N)[C@@H](C)CC)nn3)CC2)n1 (stereo partly drawn)	10.8%	nt	-13.9%	nt	-30.9%	25.1%
Cc1cccc(CSc2ccc(S(=O)(=O)N3CCCC3)cn2)c1	-13.2%	14.1µM*	-13.0%	54.1%	80.1%	140.7%
SMILES	VDR inh	G9a block	PLK1 PBD block	BAZ2B inh	JMJD2A Tudor inh	HP1b chromo inh
COC(=O)c1ccc(NC(=O)NCCn2nnc3cc(S(=O)(=O)N(C)C)ccc32)cc1	0.1%	6.2%[59 µM]	nt	-2.3%	-11.6%	5.6%
Cc1cc(SCC(=O)c2ccc(O)c(O)c2)nc2ccccc12	-26.1%	10µM*	-21.9%	17.8µM*	?	?
Cc1cs/c(=N\N=C\c2ccccc2)n1Cc1ccco1	-18.8%	14.1µM*	-4.0%	12.6µM*	35.5µM*	?
Cc1ccc(SC(CC(=O)c2ccc(F)cc2)C(=O)O)cc1 (stereo not drawn)	22.4µM*	?	?	49.2%	-4.9%	50.8%
COc1ccc(-c2nc3ccccc3c(=O)n2Cc2ccc(CNC(=O)CO)cc2)cc1COc1ccc(NC(C)=O)cc1	nt	nt	nt	nt	79.4µM*	nt
Cc1cccc(Nc2nnc(SCC(=O)Nc3ccc(C(=O)O)cc3)s2)c1	-7.8%	-26.9%	-2.7%	-5.1%	-4.8%	14.9%
NC(=O)N/N=C1\c2ccccc2-c2c(C(N)=O)cccc21	6.2%	7.4%	-11.3%	-6.2%	-9.4%	12.1%
CCOc1cccc(C2c3c(oc4ccccc4c3=O)C(=O)N2c2nc(C)c(C(=O)OC)s2)c1 (stereo not drawn)	-16.9%	-12.0%[59 µM]	nt	?	-18.9%	8.2%
COCCCNC(=O)c1ccccc1Oc1ccccc1	-4.8%	-1.0%	-1.8%	3.4%	3.0%	24.4%
CC(C)CCNC(=O)Cn1c(SCc2cccc(F)c2)nc2ccncc21	-11.1%	nt	nt	nt	6.9%[57.1 µM]	17.3%[57 µM]
Brc1cccc(-c2nnc3sc(CNCc4ccco4)cn23)c1	5.0%	44.7µM*	-15.2%	-21.3%	-29.1%	20.6%
CN(c1ccc(O)cc1)S(=O)(=O)c1ccc2ccccc2c1	-9.5%	-13.9%	-12.0%	-12.9%	-24.7%	-3.0%
Cc1ccccc1-n1c(=O)c2c3c(sc2n2cnnc12)CCCC3	12.4%	-7.2%[59 µM]	nt	-2.4%	-1.4%	41.4%
COc1cccc(OC)c1OCCCNC1CCCC1	12.5%	nt	-6.2%	?	25.1µM*	?
CCN1CCN(C2=C(NS(=O)(=O)c3ccccc3)C(=O)c3ccccc3C2=O)CC1	-19.2%	-0.3%[0.0925 µM]	-13.2%	?	-32.9%	-13.1%[57 µM]
COCCn1c(SCC(=O)c2ccc(CNC(C)=O)o2)nc2ccccc2c1=O	-2.7%	-49.5%[59 µM]	-4.2%	-10.3%	79.4µM*	25.4%
Cn1cccc1CC(=O)NNC(=S)Nc1ccc(Cl)cc1Cl	-6.4%	44.7µM*	-4.6%	?	-12.7%	18.9%

High-throughput results: PubChem BioAssay, National Center for Advancing Translational Sciences (NCATS)
